According to PubChem BioAssay (Tox21):
Values joined by “and” are separate entries in the source; they are usually repeats but may differ in a detail not shown here. Equal entries are not always repeated. Records with an inconclusive call do not appear. Where a call stands in place of a potency, no number is given. A structure can be active in one record and inactive in another. Active and inactive are the calls of the source. The call rests on the fitted dose curve; in most records, active means well fitted cell-killing curve with a large enough effect in the repeat runs; inconclusive means weak or mixed curves, or effect the other way; inactive means no such curve, though single readings can be large or run the other way.

test: qHTS assay to identify small molecule antagonists of the glucocorticoid receptor (GR) signaling pathway - cell viability counter screen (AID 720693); details: GR-bla HeLa viability, CellTiter-Glo luminescence, 18 h, with 5 nM dexamethasone present; series mostly up to 58.5 µM; further: nearly all actives have a fitted effect of over 55% in size
Potency means the concentration at half of the fitted maximal effect.

Structure (SMILES)	Potency
Cc1cccc(N(C)C(=S)Oc2ccc3c(c2)CCC3)c1	inactive
Oc1ccc(Cl)c2cccnc12	inactive
Cc1ccccc1S	inactive
CC(CO)CO	inactive
COc1ncnc(NS(=O)(=O)c2ccc(N)cc2)c1OC	inactive
Cc1cc(C)cc(N)c1	inactive
C[C@@H]1CN(CCCn2c3ccccc3c3ccccc32)C[C@H](C)N1	inactive
CC(C)c1nc(CN(C)C(=O)N[C@H](C(=O)N[C@@H](Cc2ccccc2)C[C@H](O)[C@H](Cc2ccccc2)NC(=O)OCc2cncs2)C(C)C)cs1	inactive
Brc1cc(Br)c(Oc2cc(Br)c(Br)cc2Br)cc1Br	inactive
COC(=O)CCS	inactive
NC(=O)c1ccncc1	inactive
Cc1cscn1	inactive
C=C(C)[C@@H]1CCC2=CCC[C@@H](C)[C@]2(C)C1	inactive
CCC1CO1 (stereo not given)	inactive
c1ccc2c(c1)CCc1ccccc1N2	inactive
CCCC(C(=O)OCCN(CC)CC)(c1ccccc1)c1ccccc1	inactive
COc1cc(C(=O)NC2CCN(C)CC2)ccc1Nc1ncc2c(n1)N(C1CCCC1)CC(F)(F)C(=O)N2C	22.5 µM (active)
O=C(OC(=O)c1ccccc1)c1ccccc1	inactive
CCC(C)COC(C)=O (stereo not given)	inactive

Structure (SMILES)	Potency
CCCCCCCCCI	inactive
C[C@]1(Cn2ccnn2)[C@H](C(=O)O)N2C(=O)C[C@H]2S1(=O)=O	inactive
CC1CC(C)C(=O)C1=O (stereo not given)	inactive
CN(C(=O)CN(CCO)CC(=O)N(C)C(C)(C)Cc1ccccc1)C(C)(C)Cc1ccccc1	inactive
CCCC(=O)C(=O)O	inactive
C1COC1	inactive
O=C(/C=C/c1ccccc1)OCCc1ccccc1	inactive
c1ccc(C[n+]2cccc3ccccc32)cc1	inactive
Oc1cc2c(cc1O)[C@H]1c3ccc(O)c(O)c3OC[C@@]1(O)C2	inactive
Cc1c(C)c2c(c(C)c1OC(=O)CCC(=O)OCCO)CC[C@@](C)(CCC[C@H](C)CCC[C@H](C)CCCC(C)C)O2	21.3 µM (active)
C=C1c2cccc(O)c2C(O)=C2C(=O)[C@]3(O)C(O)=C(C(N)=O)C(=O)[C@@H](N(C)C)[C@@H]3[C@@H](O)[C@H]12	inactive
Cc1ccco1	inactive
CC=C(Cl)Cl	inactive
O=c1[nH]ncc2ccccc12	inactive
NC1[C@H]2CN(c3nc4c(cc3F)c(=O)c(C(=O)O)cn4-c3ccc(F)cc3F)C[C@@H]12 (stereo not given in full)	inactive
C=Cc1ccc(S(=O)(=O)O)cc1	inactive
CC[C@]1(O)C[C@H]2CN(CCc3c([nH]c4ccccc34)[C@@](C(=O)OC)(c3cc4c(cc3OC)N(C=O)[C@H]3[C@@](O)(C(=O)OC)[C@H](OC(C)=O)[C@]5(CC)C=CCN6CC[C@]43[C@@H]65)C2)C1	inactive
CC(C)COCC(CN(Cc1ccccc1)c1ccccc1)N1CCCC1 (stereo not given)	inactive

test: qHTS assay for identifying genotoxic compounds that show differential cytotoxicity against isogenic chicken DT40 cell lines with known DNA damage response pathways - wild type cell line (AID 743012); details: DT40 wild type chicken cells viability, CellTiter-Glo, 40 h; series mostly up to 68.4 µM; further: nearly all actives have a fitted effect of over 60% in size
Outline: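 Luminescent ATP viability signal (CellTiter-Glo, 30 min RT) recorded after wild type DT40 cells were incubated with compounds for 40 h at 37 C/5% CO2.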

Structure (SMILES)	Potency
Oc1ccc(Cl)c2cccnc12	2.98 µM (active)
Cc1ccccc1S	34.6 µM (active)
CC(CO)CO	inactive
COc1ncnc(NS(=O)(=O)c2ccc(N)cc2)c1OC	inactive
Cc1cc(C)cc(N)c1	inactive
C[C@@H]1CN(CCCn2c3ccccc3c3ccccc32)C[C@H](C)N1	9.44 µM (active)
CC(C)c1nc(CN(C)C(=O)N[C@H](C(=O)N[C@@H](Cc2ccccc2)C[C@H](O)[C@H](Cc2ccccc2)NC(=O)OCc2cncs2)C(C)C)cs1	inactive and 23.7 µM (active)
COC(=O)CCS	inactive
NC(=O)c1ccncc1	inactive
Cc1cscn1	inactive
C=C(C)[C@@H]1CCC2=CCC[C@@H](C)[C@]2(C)C1	27.3 µM (active)
CCC1CO1 (stereo not given)	inactive
CCCC(C(=O)OCCN(CC)CC)(c1ccccc1)c1ccccc1	8.41 µM (active)
COc1cc(C(=O)NC2CCN(C)CC2)ccc1Nc1ncc2c(n1)N(C1CCCC1)CC(F)(F)C(=O)N2C	0.0044 µM (active)
O=C(OC(=O)c1ccccc1)c1ccccc1	inactive
CCC(C)COC(C)=O (stereo not given)	inactive
CCCCCCCCCI	inactive

Structure (SMILES)	Potency
C[C@]1(Cn2ccnn2)[C@H](C(=O)O)N2C(=O)C[C@H]2S1(=O)=O	inactive
CC1CC(C)C(=O)C1=O (stereo not given)	inactive
CCCC(=O)C(=O)O	inactive
C1COC1	inactive
O=C(/C=C/c1ccccc1)OCCc1ccccc1	inactive
c1ccc(C[n+]2cccc3ccccc32)cc1	54.5 µM (active)
Oc1cc2c(cc1O)[C@H]1c3ccc(O)c(O)c3OC[C@@]1(O)C2	43.8 µM (active)
Cc1c(C)c2c(c(C)c1OC(=O)CCC(=O)OCCO)CC[C@@](C)(CCC[C@H](C)CCC[C@H](C)CCCC(C)C)O2	11.9 µM (active)
C=C1c2cccc(O)c2C(O)=C2C(=O)[C@]3(O)C(O)=C(C(N)=O)C(=O)[C@@H](N(C)C)[C@@H]3[C@@H](O)[C@H]12	inactive
Cc1ccco1	inactive
CC=C(Cl)Cl	inactive
O=c1[nH]ncc2ccccc12	inactive
NC1[C@H]2CN(c3nc4c(cc3F)c(=O)c(C(=O)O)cn4-c3ccc(F)cc3F)C[C@@H]12 (stereo not given in full)	4.73 µM (active)
C=Cc1ccc(S(=O)(=O)O)cc1	inactive and 30.6 µM (active)
CC[C@]1(O)C[C@H]2CN(CCc3c([nH]c4ccccc34)[C@@](C(=O)OC)(c3cc4c(cc3OC)N(C=O)[C@H]3[C@@](O)(C(=O)OC)[C@H](OC(C)=O)[C@]5(CC)C=CCN6CC[C@]43[C@@H]65)C2)C1	0.0075 µM (active)
CC(C)COCC(CN(Cc1ccccc1)c1ccccc1)N1CCCC1 (stereo not given)	5.31 µM (active)
